Common to all, as to experiment: NCI-60 one-dose screen, 48 h (100 = growth as untreated, 0 = no growth, -100 = all killed)
Common to all, as to settings: 10 µM unless noted

Experiment [1] relates to NCI-H23 lung.
In experiment [2] the test system is NCI-H226 lung.
Experiment [3] relates to NCI-H322M lung.
For experiment [4], the system named is HOP-62 NSCLC.
In experiment [5] the test system is NCI-H460 lung.
In experiment [6] the test system is NCI-H522 lung.
Experiment [7] has as its system A549/ATCC NSCLC.
Experiment [8] has as its system 786-0 renal.
The test system of experiment [9] is COLO 205 colon.
Experiment [10] has as its system DU-145 prostate.
Experiment [11] concerns K-562 leukemia.
In experiment [12] the test system is MDA-MB-231 breast.
The subject of experiment [13] is RXF 393 renal.
The subject of experiment [14] is SF-268 CNS.
Experiment [15] has as its system SF-295 CNS.
In experiment [16] the test system is SF-539 CNS.
In experiment [17] the test system is UACC-257 melanoma.
Experiment [18] relates to M14 melanoma.
The test system of experiment [19] is HCT-15 colon.
Experiment [20] deals with MALME-3M melanoma.

This is an account of results in PubChem BioAssay (NCI).

Each structure is given as a SMILES string. Compounds without any hit were thinned out: in the full panel of roughly 83,000, 20% have a hit.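 A percent growth of 40 corresponds to 60% growth inhibition; 0 means no net growth; -100 means all cells died. Active threshold: below 10.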 Values without a mark were called inactive. Activity calls are given as the source filed them.

With `O=C1CC(=O)N(c2ccccc2)O1`, the growth in [1] is 108%; in experiment [2], 91.2%; in experiment [3], 108%; in experiment [4] it was 92.3%; in experiment [5], 111%; in [6], 95.6%. Besides, the growth in experiment [7] is 107%; in experiment [8] it was 105%; in experiment [9], 92.3%; in experiment [10], 105%; in experiment [11], 111%; in experiment [12] it was 87.6%. For the same compound, the growth in [13] is 109%; in experiment [14], 109%; in experiment [15] it was 101%; in experiment [16] it was 93.6%; in experiment [17] it was 106%; in experiment [18], 99.9%. The growth in experiment [19] is 102%.
As for `O=C(Nc1nc(-c2ccccc2)cs1)c1cc(O)c(O)c(O)c1`, the growth in experiment [1] was 59.6%; in experiment [2], 67.9%; in experiment [3], 69.1%; in experiment [4] it was 46.4%; in experiment [5], 34.7%; in experiment [6], -29.4% (active). For the same compound, the growth is 46.2% in experiment [7]; 41.6% in experiment [8]; 84.5% in [9]; 57.7% in [10]; 19.6% in [11]; 44% in [12]. Moreover, the growth was 43.7% in experiment [14]; 58.5% in experiment [15]; 42% in experiment [16]; 80.9% in [17]; 54.4% in experiment [18].
Take `CCOC(=O)C(Cc1ccccc1)(C(=O)OCC)C(Br)C(=O)c1ccccc1` (stereo not given): the growth was 84.4% in [1]; 88% in experiment [2]; 83.9% in [3]; 95.6% in experiment [4]; 93% in experiment [5]; 22.5% in [6]. The growth in [7] is 80.2%; in experiment [8], 50%; in [9] it was 63%; in experiment [10] it was 93%; in experiment [20], 54.2%; in experiment [12] it was 64.2%. In addition, the growth in experiment [13] is 75.5%; in experiment [14] it was 88%; in experiment [15], 94.5%; in experiment [16] it was 105%; in [17], 70.9%; in experiment [18], 84.1%. Besides, the growth in [19] was 41.9%.
On to `O=C1CCCN1C1CCN(Cc2cc3ccccc3[nH]c2=O)c2ccccc21` (stereo not given), for which the growth in experiment [1] is 82.7%; in experiment [2], 78.3%; in [3], 83.2%; in experiment [4], 79.5%; in experiment [5], 102%; in [6] it was 63%. Besides, the growth in experiment [7] is 98.8%; in [8] it was 85.2%; in experiment [9], 106%; in experiment [10] it was 101%; in experiment [20], 76.4%; in experiment [12], 92.6%. The growth in experiment [13] is 99.4%; in [14], 94.7%; in experiment [15], 72.3%; in [16] it was 97.2%; in [17] it was 114%; in experiment [18] it was 86.1%. Further, the growth in [19] is 92.4%.
Consider `Cc1nn(-c2ccccc2)c2ncc3c(c12)C(=O)N(Cc1ccccc1)C3=O`, for which the growth in [1] was 63.9%; in experiment [2] it was -14.2% (active); in experiment [3] it was 58.6%; in [4] it was 1.26% (active); in experiment [5], 4.79% (active); in experiment [6] it was 59.9%. Further, the growth is 13.9% in [7]; -4.88% (active) in experiment [8]; 32.9% in [9]; 98.9% in experiment [10]; 72% in experiment [20]; 14.3% in [12]. In addition, the growth was 68% in [13]; 81.3% in experiment [14]; 1.19% (active) in [15]; 94.3% in [17]; 68.7% in experiment [18]; 86.3% in experiment [19].
Turning to `O=C(/C(=C/c1cccc([N+](=O)[O-])c1)c1ccccc1)c1ccccc1`, the growth in experiment [1] is 68%; in [2] it was 58.8%; in [3], 80.6%; in experiment [4], 91.2%; in experiment [5] it was 67.9%; in experiment [6] it was 43.8%. Further, the growth in experiment [7] was 53.6%; in experiment [8] it was 68.4%; in experiment [9], 86.3%; in experiment [10], 19.8%; in [11], 4.03% (active); in experiment [12] it was 51.6%. Also, the growth in [14] was 34.4%; in experiment [15], 64.2%; in experiment [16] it was 81.6%; in experiment [17], 36.5%; in experiment [18] it was 46.4%; in [19], 16.6%.
Take `O=C(/C(=C/c1ccc([N+](=O)[O-])cc1)c1ccccc1)c1ccccc1`: the growth in experiment [1] is 67.1%; in experiment [2], 56.6%; in experiment [3], 74.3%; in [4] it was 88.9%; in experiment [5], 65.6%; in [6], 31.4%. For the same compound, the growth in experiment [7] is 48.7%; in experiment [8], 65.3%; in [9] it was 87.6%; in experiment [10], 23.4%; in experiment [11], 3.83% (active); in experiment [12] it was 53.6%. The growth was 27.8% in experiment [14]; 67.5% in experiment [15]; 83% in [16]; 41.1% in [17]; 51.6% in experiment [18]; 14.6% in experiment [19].
`COC(=O)[C@]1(C(C)C)N[C@H](c2cn(-c3ccccc3)nc2-c2ccccc2)[C@@H]2C(=O)N(c3ccc(Cl)cc3)C(=O)[C@@H]21`: the growth in [1] was 92.9%; in experiment [2], 105%; in experiment [3], 99.1%; in experiment [4], 95.7%; in [5] it was 105%; in experiment [6] it was 81.4%. The growth in experiment [7] is 101%; in [8], 81.9%; in [9], 106%; in experiment [10] it was 111%; in [20] it was 107%; in experiment [12], 105%. The growth was 113% in experiment [13]; 90.8% in experiment [14]; 106% in experiment [15]; 107% in experiment [17]; 87.6% in experiment [18]; 96% in [19].
As to `COc1ccc(-c2nc3sccn3c2-c2ccnc(S(C)(=O)=O)n2)cc1`, the growth was 100% in [1]; 90.4% in experiment [2]; 55.4% in [3]; 78.7% in experiment [4]; 88.9% in experiment [5]; 26.7% in [6]. The growth in [7] was 105%; in experiment [8] it was 99.1%; in [9], 84.2%; in experiment [10], 56.7%; in experiment [20], 75.1%; in experiment [12], 84.3%. The growth in experiment [13] was 97.5%; in experiment [14], 95%; in experiment [15] it was 74.9%; in experiment [16], 109%; in experiment [17] it was 111%; in experiment [18], 102%. In addition, the growth in experiment [19] is 84.3%.
